Screening results deposited in PubChem BioAssay by The Scripps Research Institute Molecular Screening Center.
S1P4 antag – blocks the human S1P4 receptor; O95977; S1P4-expressing cells, antagonist mode, reporter read-out; inhibition, % at 4.98 µM; 220,000 compounds, 0.26% hits; in the data active means inhibition above about 29%
Target sequence (O95977 whole entry, looked up): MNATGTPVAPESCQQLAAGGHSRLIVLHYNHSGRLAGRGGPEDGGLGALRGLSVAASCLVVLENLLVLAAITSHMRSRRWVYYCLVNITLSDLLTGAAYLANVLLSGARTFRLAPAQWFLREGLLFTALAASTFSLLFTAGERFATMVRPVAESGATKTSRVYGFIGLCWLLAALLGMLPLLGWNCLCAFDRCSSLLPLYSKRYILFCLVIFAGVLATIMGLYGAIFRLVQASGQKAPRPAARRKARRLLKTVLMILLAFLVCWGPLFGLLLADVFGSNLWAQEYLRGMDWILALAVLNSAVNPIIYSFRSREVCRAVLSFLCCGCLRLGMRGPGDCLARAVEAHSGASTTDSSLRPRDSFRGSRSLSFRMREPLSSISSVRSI
S1P3 antagonist – S1P3 (human) receptor antagonism. CHO S1P3 NFAT-BLA reporter, FRET fluorescence, antagonist mode. inhibition, % at 4.98 µM. 170,000 compounds, 0.27% hits. AID 485;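 active means inhibition above the plate cutoff, the mean inhibition of test wells on that plate plus 3 SD, cut at about 28% in these data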;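 further: cells challenged with S1P at its EC80 of 0.8 µM; blue over green emission ratio from cleaved BLA substrate after 4 h stimulation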
S1P4 agonist – agonists of human S1P4 receptor. O95977. S1P4-expressing cell line, agonist reporter assay. 220,000 compounds, 0.35% hits. activation, % at 4.98 µM; in the data active means activation above about 11%
GALR2 blocker – blocks the human galanin receptor 2; O43603; GALR2-expressing cells, antagonist mode; inhibition, % at 4 µM; 140,000 compounds, 0.39% hits; AID 828; in the data active means inhibition above about 27%;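 further: cells stimulated with galanin 1-16 at roughly its EC80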
GALR2 agonist – agonists of human galanin receptor 2 (GALR2) | AID 803 | 140,000 compounds, 0.48% hits | activation, % (no concentration beside the values) | O43603 | GALR2-expressing cells, agonist activation read-out; in the data active means activation above about 5%, passing the limit was not always enough
S1P4 antag cf – confirmation of human S1P4 receptor antagonists; shares compounds with S1P4 antag; inhibition, % at 4.98 µM; S1P4-expressing cell line, antagonist mode, reporter read-out; AID 1524; 520 compounds, 71% hits; in the data active means inhibition above about 30%
S1P1 antagonist – blocks human S1P1, counter-screen for S1P4 antagonists; shares compounds with S1P4 antag; 520 compounds, 37% hits; inhibition, % at 4.98 µM; cell-based S1P1 antagonist counterscreen, inhibition; AID 1564; in the data active means inhibition above about 40%;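 further: receptor stimulated with S1P near its EC80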
Of the large screens only hits and unclear results are named; the others gave an inactive call (follow-up assays come after a bar, where shown). Most compounds without a hit are left out; they make up all but 1.3% or so of the library.

CC(C)(C)C(=O)Cn1ncc(Br)c(Br)c1=O	S1P4 antag 64 (no result: GALR2 blocker, GALR2 agonist) | S1P4 antag cf 93 | S1P1 antagonist inactive
O=C1CCN(Cc2nc(-c3ccc(Cl)cc3)no2)CCN1	none (no result: GALR2 blocker, GALR2 agonist)
COc1ccccc1/C=C/C(=O)c1cc(Br)ccc1OC(=O)c1ccco1	none (no result: S1P3 antagonist)
O=C(O)c1cc2nccc(-c3ccc(F)cc3)n2n1	none (no result: GALR2 blocker, GALR2 agonist)
Cc1ccc(-n2ncc(Br)c(Br)c2=O)cc1	S1P4 antag 103 (no result: GALR2 blocker, GALR2 agonist) | S1P4 antag cf 117 | S1P1 antagonist inactive
Cc1ccccc1S(=O)(=O)/N=C(/Nc1c(C)n(C)n(-c2ccccc2)c1=O)c1ccccc1	none (no result: GALR2 blocker, GALR2 agonist)
Cc1cc(C(=O)CN2C(=O)C(=O)N(Cc3ccccc3)C2=O)c(C)n1CC1COc2ccccc2O1 (stereo not drawn)	none (no result: GALR2 blocker, GALR2 agonist)
N#Cc1cc2c(=O)n3ccccc3nc2n(CCN2CCOCC2)c1=O	none (no result: S1P4 antag, S1P4 agonist, GALR2 blocker, GALR2 agonist)
O=C(/C=C/c1cc(Br)ccc1O)c1ccco1	S1P4 antag 55 (no result: GALR2 blocker, GALR2 agonist) | S1P4 antag cf 103 | S1P1 antagonist 56
COCCNC(=O)Cc1ccc(Br)cc1	none
CC(C)N(C(=O)COC(=O)c1ccccc1C(=O)c1ccc(Cl)c([N+](=O)[O-])c1)C(C)C	S1P4 antag 31 (no result: GALR2 blocker, GALR2 agonist) | S1P4 antag cf 60 | S1P1 antagonist 46
C=CCNc1cnn(CC(C)=O)c(=O)c1Br	none (no result: S1P3 antagonist)
COc1ccc(NS(=O)(=O)c2ccc(NC(=O)c3ccccc3Br)cc2)nn1	none (no result: GALR2 blocker, GALR2 agonist)
CN(CCC#N)C(=O)COC(=O)c1ccccc1C(=O)c1ccc(Cl)c([N+](=O)[O-])c1	S1P4 antag 55 (no result: GALR2 blocker, GALR2 agonist) | S1P4 antag cf 112 | S1P1 antagonist 53
CCCN(CCC)CC(O)Cn1cc(/C=C/C(=O)c2ccccc2)c2ccccc21 (stereo not drawn)	none (no result: GALR2 blocker, GALR2 agonist)
Cc1cc(C)n(CCO)c(=O)n1	none
COc1cc(NC2CCCCC2O)c2nc(-c3ccc(Cl)cc3)ccc2c1 (stereo not drawn)	S1P4 antag 30 (no result: GALR2 blocker, GALR2 agonist) | S1P4 antag cf 65 | S1P1 antagonist 62
O=S(=O)(C/C(=C/CO)S(=O)(=O)c1ccccc1)c1ccccc1	S1P4 antag 40, GALR2 blocker 82 | S1P4 antag cf 87 | S1P1 antagonist inactive
CCOc1ccc(OCC)c(NC(=O)C2CCN(S(=O)(=O)c3c(C)[nH]c(=O)[nH]c3=O)CC2)c1	none (no result: GALR2 blocker, GALR2 agonist)
COc1cc(C(N)=O)cc(Cl)c1OCc1ccccc1	none
CCN(CC)c1ccc(/C=c2\sc3nc4ccccc4n3c2=O)c(O)c1	S1P4 antag 37 (no result: GALR2 blocker, GALR2 agonist) | S1P4 antag cf inactive | S1P1 antagonist inactive
NN1C(=O)NC(c2ccccc2)(c2ccccc2)C1=O	none (no result: GALR2 blocker, GALR2 agonist)
N#Cc1c(-c2ccco2)nc(SCc2ccc(F)cc2)[nH]c1=O	none
OC(c1cc(-c2ccc(Cl)cc2)nc2ccccc12)C1CCCCN1 (stereo not drawn)	S1P4 antag 53 (no result: GALR2 blocker, GALR2 agonist) | S1P4 antag cf 95 | S1P1 antagonist 83
O=S(=O)(NC1CCCCC1Oc1ccccc1)c1ccc(Cl)cc1 (stereo not drawn)	none
Cc1ccc(-c2noc(CCC(=O)Nc3ccc4c(c3)OCO4)n2)cc1	none
Cc1cc(NC(=O)/C=C/c2ccccc2)c(C(C)C)cc1O	S1P4 antag 94 (no result: GALR2 blocker, GALR2 agonist) | S1P4 antag cf 109 | S1P1 antagonist inactive
COc1ccc(C(=O)N/C(=C\c2ccco2)C(=O)OCc2ccco2)cc1	none (no result: GALR2 blocker, GALR2 agonist)
O=C(NCc1cccnc1)C(=O)NCC1OCCN1S(=O)(=O)c1ccc(Cl)cc1 (stereo not drawn)	none
C=CCn1c(Sc2ncc([N+](=O)[O-])s2)n[nH]c1=O	S1P4 antag 69 (no result: GALR2 blocker, GALR2 agonist) | S1P4 antag cf 111 | S1P1 antagonist 51
CC(=O)c1ccc(NC(=O)c2cc(Cl)sc2Cl)cc1	none
COc1c(Cl)cnn(-c2ccc(C)cc2)c1=O	none (no result: S1P3 antagonist)
COCCOC(=O)C1=C(C)N=C2SCCC(=O)N2C1c1ccc(OC(=O)c2ccco2)cc1 (stereo not drawn)	S1P4 antag 35 (no result: S1P3 antagonist) | S1P4 antag cf 54 | S1P1 antagonist 52
Cc1onc(-c2ccccc2Cl)c1C(=O)OCn1nnc2ccccc2c1=O	S1P4 antag 30 | S1P4 antag cf inactive | S1P1 antagonist inactive
CC1=NNC(=O)/C1=C\c1cn(-c2ccccc2)nc1-c1ccccc1	S1P4 antag 36 (no result: GALR2 blocker, GALR2 agonist) | S1P4 antag cf 116 | S1P1 antagonist 55
O=c1c(Br)c(Br)cnn1-c1ccccc1	S1P4 antag 112 (no result: GALR2 blocker, GALR2 agonist) | S1P4 antag cf 121 | S1P1 antagonist 48
Cc1ccc(/C=C/C(=O)c2nc3ccccc3[nH]2)cc1	S1P4 antag 29 (no result: S1P3 antagonist) | S1P4 antag cf 81 | S1P1 antagonist inactive
COc1cc(SC)ccc1C(=O)Nc1ccc(C)cc1C	S1P4 antag 34 | S1P4 antag cf 55 | S1P1 antagonist inactive
Cc1nc2cc(C(F)(F)F)ccc2n1C1CCN(CC(=O)NC(C)(C)C)CC1	none
Cn1nc(CC(=O)NCc2ccc(C(F)(F)F)cc2)c2ccccc2c1=O	none (no result: S1P3 antagonist)
COc1ccc(CCNC(=O)C2CCN(Cc3nc(-c4cccc(Cl)c4)oc3C)CC2)cc1OC	S1P4 antag 30 | S1P4 antag cf inactive | S1P1 antagonist inactive
Cc1csc(NC(=O)Cc2c[nH]c3ccccc23)n1	none (no result: S1P3 antagonist)
O=[N+]([O-])c1cc(S(=O)(=O)C(F)(F)F)ccc1Sc1nc2ccccc2[nH]1	S1P4 antag 33 (no result: S1P3 antagonist) | S1P4 antag cf 110 | S1P1 antagonist inactive
CCOC(=O)N1C/C(=C\c2ccccc2)C(=O)/C(=C/c2ccccc2)C1	S1P4 antag 43 (no result: GALR2 blocker, GALR2 agonist) | S1P4 antag cf 116 | S1P1 antagonist inactive
